# In the library only some 4.8% were active in any assay of this set; here they are far more common.
# DAX1 inh-1: blocks DAX1 repression of SF-1 activated StAR promoter; HEK293T StAR-luciferase reporter, SF-1/DAX-1 repression relief; inhibition, % at 6.8 µM; 370,000 tested, 1.1% active; AID 652010;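 active = inhibition above the mean over all tested compounds plus 3 SD, cut at about 3.6% in these data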;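 also: 0% = DAX-1 cells with DMSO and 100% = cells lacking DAX-1 with DMSO; higher inhibition means more luminescence from relief of DAX-1 repression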
# hcDAF12 agonist: activators of H. contortus DAF-12 nuclear receptor; HEK293 hcDAF-12 lit1-tk-luc reporter, luminescence; 0% DMSO, 100% Δ7-dafachronic acid; activation, % at 6.8 µM; 370,000 tested, 1.4% active; AID 652067;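 active = activation above the mean of all tested compounds plus 3 SD, cut at about 5.5% in these data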;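 also: 100% = response to 3 µM Δ7-dafachronic acid high control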
# ssDAF12 agonist: S. stercoralis DAF-12 activation, primary screen. HEK293 ssDAF-12/GRIP1 lit1-tk-luc reporter, luminescence; % of 3 µM dafachronic acid response. activation, % at 6.8 µM. 370,000 tested, 1% active. AID 652126;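 active = activation above the mean over all tested compounds plus 3 SD, cut at about 0.9% in these data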;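 also: 0% = DMSO-only wells and 100% = 3 µM delta7-dafachronic acid wells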
# Rev-erbA mod: Rev-erb alpha (human) modulation; Rev-erbα–FITC-DNA binding, fluorescence polarization, 90 min; P20393; 370,000 tested, 0.79% active; AID 1259318; activity, % at 10 µM;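 active = activity above about 14%, limit read from the data; passing the limit was not always enough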;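 also: 0% = DMSO wells with 35 nM protein and 100% = DMSO wells with 750 nM protein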
# Target sequence (P20393 whole entry, looked up): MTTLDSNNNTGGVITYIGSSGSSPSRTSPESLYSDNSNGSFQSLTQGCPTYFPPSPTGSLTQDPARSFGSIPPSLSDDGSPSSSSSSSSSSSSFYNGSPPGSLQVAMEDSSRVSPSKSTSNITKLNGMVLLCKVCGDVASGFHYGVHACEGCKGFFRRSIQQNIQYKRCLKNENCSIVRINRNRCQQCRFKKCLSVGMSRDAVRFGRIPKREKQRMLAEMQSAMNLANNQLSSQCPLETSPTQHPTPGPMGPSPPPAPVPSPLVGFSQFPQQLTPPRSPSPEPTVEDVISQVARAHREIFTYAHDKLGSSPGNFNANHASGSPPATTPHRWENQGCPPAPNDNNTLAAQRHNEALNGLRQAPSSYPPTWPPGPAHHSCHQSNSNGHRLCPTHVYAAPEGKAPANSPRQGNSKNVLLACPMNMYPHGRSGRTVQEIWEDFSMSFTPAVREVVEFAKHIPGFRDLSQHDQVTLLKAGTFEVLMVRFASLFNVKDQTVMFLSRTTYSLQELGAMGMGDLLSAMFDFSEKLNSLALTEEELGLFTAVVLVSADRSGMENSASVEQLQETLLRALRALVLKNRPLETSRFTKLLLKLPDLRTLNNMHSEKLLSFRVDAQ
# DAX1 inh-2: NR0B1 (DAX1) inhibition; P51843; HEK293 Gal4-DAX1 luciferase reporter, luminescence; inhibition, % at 6.75 µM; 340,000 tested, 0.99% active;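 active = inhibition above the mean over all tested compounds plus 3 SD, cut at about 4.2% in these data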;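 also: 0% = DAX1-transfected cells with DMSO and 100% = empty-vector control cells with DMSO; inhibition shows as a rise in luminescence from relieved DAX1 repression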
# hgDAF-12 ag: activates the H. glycines DAF-12 receptor ligand-binding domain. HEK293 GAL4-hgDAF12 UAS-luciferase reporter, agonist luminescence; normalized to butyrate control. activation, % at 6.8 µM. 370,000 tested, 1.8% active. AID 687014;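 active = activation above a cutoff set at the mean of all screened compounds plus 3 SD, cut at about 10% in these data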;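 also: 0% = DMSO wells and 100% = sodium butyrate wells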
# LXRb hcDAF ctr: activates human LXR-beta, counter-screen for hcDAF-12 agonists. shares compounds with hcDAF12 agonist. HEK293 Gal4-LXR tk-luc reporter, luminescence, 24 h; normalized: DMSO 0%, positive control 100%. activation, % at 6.8 µM. 3,400 tested, under 10 active;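 active = mean percent activation of the reporter above a cutoff set as the average over tested compounds plus their standard deviation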
# hcDAF12 conf: hcDAF-12 agonism, confirmation assay. 3,400 tested, 61% active. shares compounds with hcDAF12 agonist. AID 743032. HEK293 hcDAF-12 lit1-tk-luc reporter, luminescence; % of Δ7-dafachronic acid response. activation, % at 6.8 µM;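 active = mean activation across triplicate tests above the threshold derived from the earlier primary screen, cut at about 5.5% in these data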;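 also: 0% = DMSO only wells and 100% = 3 µM Δ7-dafachronic acid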
# * = called active by the depositor; x = no result shown.
SMILES,DAX1 inh-1,hcDAF12 agonist,ssDAF12 agonist,Rev-erbA mod,DAX1 inh-2,hgDAF-12 ag,LXRb hcDAF ctr,hcDAF12 conf
CCN1CCc2nc(NC(=O)c3ccccc3)sc2C1,4.0*,8.9*,0.8,3.7,-1.2,7.1,1.4,6.8*
O=C(C[n+]1cc(Br)cc2ccccc21)c1ccc(Cl)cc1,-0.3,8.2*,0.0,7.1,0.2,1.2,-0.1,3.1
COC(=O)c1[nH]c2ccccc2c1CN1CCOCC1,0.3,7.5*,-0.5,3.2,-1.4,2.4,-0.2,2.2
COc1ccc(N=Nc2ccc3ccccc3c2)c(O)c1,1.2,8.1*,0.4,0.8,3.8,4.6,1.9,12.4*
CC(=O)Nc1c(C(=O)Nc2ccc3c(c2)OCO3)oc2ccccc12,1.8,7.6*,0.6,-1.0,3.3,8.8,1.3,6.8*
CCC1CCC(NC(=O)Nc2cccc(OC)c2)CC1 (stereo not given),3.2,12.3*,-0.6,-2.7,2.8,18.7*,1.1,6.2*
COc1cc(Cl)ccc1OCc1cc(C(=O)NC(C)Cc2cnccn2)no1 (stereo not given),2.6,8.5*,1.5*,6.5,1.8,12.6*,0.8,6.0*
O=C(Nc1nc2ccc(S(=O)(=O)N3CCCCC3)cc2s1)c1cccnc1,-1.0,-1.0,-1.3,-5.9,1.4,1.9,x,x
Nc1nc2c(ncn2[C@@H]2O[C@H](C(=O)NCC(c3ccccc3)c3ccccc3)[C@@H](O)[C@H]2O)c(=O)[nH]1,-0.1,-1.7,-1.1,-5.8,x,1.1,x,x
COc1ccc(-n2nc3ccc(N)cc3n2)cc1Cl,0.1,0.7,-1.3,3.9,-1.5,4.7,x,x
Cc1ccc(NC(=O)c2cccc(S(=O)(=O)Nc3c(C)n(C)n(-c4ccccc4)c3=O)c2)cc1C,-1.0,-1.7,-0.7,4.8,x,-1.4,x,x
COc1cccc(CN(C(=O)Cc2c[nH]c3ccccc23)C(C(=O)NC2CCCCC2)c2ccc(C)o2)c1 (stereo not given),-0.4,-1.9,-1.2,-1.1,-1.1,-3.1,x,x
COc1ccc(OC)c(C(=O)NC2CCSc3ccccc32)c1 (stereo not given),-0.8,-1.5,-1.2,3.6,0.0,0.5,x,x
Cn1c(CNC2CCCCC2)nc2ccccc21,-0.3,0.7,-0.5,-4.3,0.2,0.3,x,x
CCOc1ncccc1-c1nc(-c2cccs2)no1,-0.1,9.8*,0.4,-4.0,1.7,4.1,0.3,9.2*
O=C1CCCC2=C1C1(CCCC1)N=C(Nc1nc3cc(-c4ccccc4)ccc3o1)N2,0.9,-1.3,-1.0,0.6,x,-2.1,x,x
O=C(CN1CCN(Cc2ccccc2)CC1)N/N=C\c1ccccc1[N+](=O)[O-],0.1,0.5,-0.4,0.6,x,-1.9,x,x
Cc1cccc(C(=O)NNC(=O)/C=C/C(=O)O)c1,0.6,8.6*,0.7,-8.0,1.2,5.8,-0.1,5.2
CCC(C)Nc1nc(-c2c[nH]c3ccccc23)cs1 (stereo not given),0.3,8.8*,0.6,0.7,1.2,6.6,0.1,5.4
CCCc1nc2c(C)cc(Br)cn2c1Cc1cccc(Cl)c1,0.6,4.6,0.7,2.0,x,0.8,x,x
O=[N+]([O-])c1ccccc1-c1ccc(C(=S)N2CCCC2)o1,2.0,9.4*,1.8*,-1.3,-1.4,9.3,0.7,9.7*
CCOc1ccc2c(c1)C(=O)c1cc(OCC(=O)O)ccc1-2,0.3,0.0,-0.8,-0.5,0.5,-1.9,x,x
Oc1c(Cl)cc(Cl)cc1C=Nc1cc(C(F)(F)F)ccc1N1CCc2ccccc2C1,3.4,20.7*,3.2*,-5.8,1.9,20.3*,1.9,16.3*
Cn1c(=N)n(CC(=O)c2ccccc2)c2ccccc21,2.9,18.4*,2.5*,-1.6,x,10.7*,1.8,25.0*
Cc1ccccc1Nc1n[nH]c(C)c1[N+](=O)[O-],0.5,9.0*,0.1,-4.9,-0.8,2.4,0.1,4.5

# From PubChem BioAssay
